Common to all, as to test: DAPPL (digital affinity profiling via proximity ligation, sequencing); 10 mM Tris-HCl pH 7.5, 50 mM NaCl, 1 mM DTT, 4% glycerol, room temperature, 30 min; GST-TFs on glutathione beads, 16-mer random dsDNA library, 0.1% formaldehyde crosslink after washing; high values mean tight binding
In one test the target is T1, FEV (Homo sapiens, UniProt Q99581 1-238).
T1 sequence: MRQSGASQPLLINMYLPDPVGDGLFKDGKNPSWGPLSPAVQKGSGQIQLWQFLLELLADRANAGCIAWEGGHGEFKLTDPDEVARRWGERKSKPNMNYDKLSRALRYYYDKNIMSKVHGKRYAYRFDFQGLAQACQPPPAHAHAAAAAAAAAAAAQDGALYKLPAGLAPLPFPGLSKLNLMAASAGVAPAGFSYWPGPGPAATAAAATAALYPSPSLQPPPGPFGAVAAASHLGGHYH
Conditions: protein: recombinant; tags: N-terminal GST; dsDNA, one strand shown. The essentials:
(§1)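 Yeast served to express human transcription factors as GST fusions, which were then captured on glutathione beads and labelled with DNA barcodes. Pooled with a tag-only sample, they were incubated with 200 nmole of a 16-mer random double-stranded DNA library for 30 min at room temperature in Tris/NaCl/DTT/glycerol buffer, washed, crosslinked with 0.1% formaldehyde, ligated by proximity, amplified by PCR and sequenced. Dividing each hexamer's read frequency for a factor by its frequency for the tag-only sample gives the binding signal.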

The target of another test is ETV5 (Homo sapiens, UniProt P41161 1-510). Conditions: protein: recombinant; tags: N-terminal GST; dsDNA, one strand shown. The essentials:
as §1

In a further test the target is HSF1 (Homo sapiens, UniProt Q00613 1-529). Conditions: protein: recombinant; tags: N-terminal GST; chain copies: 3; dsDNA, one strand shown. The essentials:
as §1

Another test concerns the target T2, SPIC (Homo sapiens, UniProt Q8N5J4 1-248).
T2 sequence: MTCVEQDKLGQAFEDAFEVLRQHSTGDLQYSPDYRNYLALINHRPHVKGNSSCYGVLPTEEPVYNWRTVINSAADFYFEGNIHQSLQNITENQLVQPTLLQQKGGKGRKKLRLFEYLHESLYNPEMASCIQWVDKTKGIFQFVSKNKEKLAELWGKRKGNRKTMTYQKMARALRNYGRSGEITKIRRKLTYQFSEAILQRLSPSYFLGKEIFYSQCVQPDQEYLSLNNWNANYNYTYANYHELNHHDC
Conditions: protein: recombinant; tags: N-terminal GST; dsDNA, one strand shown. The essentials: as §1

A further test addresses ELF4 (Homo sapiens, UniProt Q99607 1-663). Conditions: protein: recombinant; tags: N-terminal GST; dsDNA, one strand shown. The method in brief:
as §1

The next test addresses T3, ELK4 (Homo sapiens, UniProt P28324-2 1-405).
T3 sequence: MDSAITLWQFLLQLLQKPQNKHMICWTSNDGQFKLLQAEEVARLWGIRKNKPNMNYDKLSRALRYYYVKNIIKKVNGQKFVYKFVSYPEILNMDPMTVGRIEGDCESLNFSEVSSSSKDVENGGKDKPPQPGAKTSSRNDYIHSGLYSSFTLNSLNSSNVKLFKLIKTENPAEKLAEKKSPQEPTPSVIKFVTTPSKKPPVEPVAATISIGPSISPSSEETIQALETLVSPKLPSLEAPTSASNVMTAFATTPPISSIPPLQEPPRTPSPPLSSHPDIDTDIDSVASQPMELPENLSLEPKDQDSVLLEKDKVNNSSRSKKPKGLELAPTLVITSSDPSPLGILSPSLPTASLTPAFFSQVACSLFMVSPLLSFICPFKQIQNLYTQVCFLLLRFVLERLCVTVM
The following applies: protein: recombinant; tags: N-terminal GST; dsDNA, one strand shown. The method in brief: as §1

The next test deals with T4, ETV2 (Homo sapiens, UniProt O00321 1-342).
T4 sequence: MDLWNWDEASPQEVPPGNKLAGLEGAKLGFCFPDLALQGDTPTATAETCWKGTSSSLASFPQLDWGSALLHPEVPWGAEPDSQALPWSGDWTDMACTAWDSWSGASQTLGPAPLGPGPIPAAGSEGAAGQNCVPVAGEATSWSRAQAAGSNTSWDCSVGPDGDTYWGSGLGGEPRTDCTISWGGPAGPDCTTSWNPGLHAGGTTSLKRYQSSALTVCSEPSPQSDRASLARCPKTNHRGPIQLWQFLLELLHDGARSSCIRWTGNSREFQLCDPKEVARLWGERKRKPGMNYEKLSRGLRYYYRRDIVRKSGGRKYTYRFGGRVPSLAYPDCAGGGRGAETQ
Conditions: protein: recombinant; tags: N-terminal GST; dsDNA, one strand shown. The method in brief:
as §1

In a further test the target is T5, ELF3 (Homo sapiens, UniProt P78545 1-371).
T5 sequence: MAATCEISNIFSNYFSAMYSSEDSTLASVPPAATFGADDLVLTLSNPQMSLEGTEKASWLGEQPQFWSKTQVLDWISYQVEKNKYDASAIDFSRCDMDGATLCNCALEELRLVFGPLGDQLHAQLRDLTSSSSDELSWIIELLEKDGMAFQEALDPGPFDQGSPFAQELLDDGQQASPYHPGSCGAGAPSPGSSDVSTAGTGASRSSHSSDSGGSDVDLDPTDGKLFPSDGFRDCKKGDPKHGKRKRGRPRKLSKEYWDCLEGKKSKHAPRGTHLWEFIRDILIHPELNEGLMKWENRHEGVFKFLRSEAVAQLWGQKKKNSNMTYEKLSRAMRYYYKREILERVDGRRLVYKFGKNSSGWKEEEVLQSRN
The following applies: protein: recombinant; tags: N-terminal GST; dsDNA, one strand shown. The method in brief: as §1

The target of a further test is CRX (Homo sapiens, UniProt O43186 1-299). Conditions: protein: recombinant; tags: N-terminal GST; dsDNA, one strand shown. The essentials: as §1
The target in a further test is ETV1 (Homo sapiens, UniProt P50549 1-477). Conditions: protein: recombinant; tags: N-terminal GST; dsDNA, one strand shown. The method in brief: as §1
Another test addresses T6, ERF (Homo sapiens, UniProt P50548 1-548).
T6 sequence: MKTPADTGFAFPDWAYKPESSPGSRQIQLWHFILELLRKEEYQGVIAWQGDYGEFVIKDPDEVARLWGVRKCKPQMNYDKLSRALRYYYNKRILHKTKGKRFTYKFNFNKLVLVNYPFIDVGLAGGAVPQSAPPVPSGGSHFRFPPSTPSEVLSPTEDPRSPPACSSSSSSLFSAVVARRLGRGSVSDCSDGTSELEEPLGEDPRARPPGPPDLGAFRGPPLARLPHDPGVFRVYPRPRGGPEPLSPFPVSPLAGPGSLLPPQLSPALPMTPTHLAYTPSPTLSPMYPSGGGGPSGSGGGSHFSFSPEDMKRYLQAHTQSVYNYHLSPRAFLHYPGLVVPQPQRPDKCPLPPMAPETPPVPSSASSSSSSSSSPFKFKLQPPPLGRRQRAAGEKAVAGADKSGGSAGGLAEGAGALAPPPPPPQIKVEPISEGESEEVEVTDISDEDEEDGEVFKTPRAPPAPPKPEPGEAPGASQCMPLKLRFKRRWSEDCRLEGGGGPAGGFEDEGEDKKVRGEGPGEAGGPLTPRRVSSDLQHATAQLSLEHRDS
The following applies: protein: recombinant; tags: N-terminal GST; dsDNA, one strand shown. The essentials:
as §1

The target of another test is T7, ETV3L (Homo sapiens, UniProt Q6ZN32 1-361).
T7 sequence: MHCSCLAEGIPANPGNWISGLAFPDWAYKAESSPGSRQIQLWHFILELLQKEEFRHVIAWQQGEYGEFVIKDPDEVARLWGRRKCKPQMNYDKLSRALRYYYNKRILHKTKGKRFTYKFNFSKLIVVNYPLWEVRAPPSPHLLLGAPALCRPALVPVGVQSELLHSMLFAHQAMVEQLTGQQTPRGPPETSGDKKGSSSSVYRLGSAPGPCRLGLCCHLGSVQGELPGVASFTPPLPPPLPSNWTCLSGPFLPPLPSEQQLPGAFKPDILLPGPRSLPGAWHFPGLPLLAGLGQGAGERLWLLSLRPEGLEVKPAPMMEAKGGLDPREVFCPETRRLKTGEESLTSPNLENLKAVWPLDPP
Conditions: protein: recombinant; tags: N-terminal GST; dsDNA, one strand shown. The method in brief:
as §1

A further test has as its target T8, ETS2 (Homo sapiens, UniProt P15036 1-469).
T8 sequence: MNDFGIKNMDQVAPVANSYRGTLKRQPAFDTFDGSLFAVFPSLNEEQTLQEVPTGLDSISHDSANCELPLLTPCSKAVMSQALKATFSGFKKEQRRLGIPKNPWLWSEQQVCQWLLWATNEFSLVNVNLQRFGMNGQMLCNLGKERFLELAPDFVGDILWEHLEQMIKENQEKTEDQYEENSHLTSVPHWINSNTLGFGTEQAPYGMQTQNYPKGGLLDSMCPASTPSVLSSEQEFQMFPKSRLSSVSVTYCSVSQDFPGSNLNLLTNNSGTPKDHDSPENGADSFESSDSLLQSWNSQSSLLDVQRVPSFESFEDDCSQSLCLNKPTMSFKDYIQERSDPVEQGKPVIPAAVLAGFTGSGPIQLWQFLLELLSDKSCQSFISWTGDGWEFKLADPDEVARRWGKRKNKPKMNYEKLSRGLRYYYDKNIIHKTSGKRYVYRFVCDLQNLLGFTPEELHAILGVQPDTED
The following applies: protein: recombinant; tags: N-terminal GST; dsDNA, one strand shown. The essentials:
as §1

In another test the target is T9, SPDEF (Homo sapiens, UniProt O95238 1-335).
T9 sequence: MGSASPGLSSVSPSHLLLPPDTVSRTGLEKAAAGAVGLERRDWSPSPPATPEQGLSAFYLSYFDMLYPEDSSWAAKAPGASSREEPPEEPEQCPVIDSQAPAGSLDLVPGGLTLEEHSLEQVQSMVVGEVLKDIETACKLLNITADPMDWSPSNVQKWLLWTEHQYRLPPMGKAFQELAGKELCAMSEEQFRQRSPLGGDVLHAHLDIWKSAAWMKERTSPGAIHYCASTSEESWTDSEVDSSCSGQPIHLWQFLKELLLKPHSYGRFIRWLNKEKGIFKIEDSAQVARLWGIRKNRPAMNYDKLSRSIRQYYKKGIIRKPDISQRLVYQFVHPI
Conditions: protein: recombinant; tags: N-terminal GST; dsDNA, one strand shown. The method in brief: as §1

The target in a further test is T10, ETV7 (Homo sapiens, UniProt Q9Y603 1-341).
T10 sequence: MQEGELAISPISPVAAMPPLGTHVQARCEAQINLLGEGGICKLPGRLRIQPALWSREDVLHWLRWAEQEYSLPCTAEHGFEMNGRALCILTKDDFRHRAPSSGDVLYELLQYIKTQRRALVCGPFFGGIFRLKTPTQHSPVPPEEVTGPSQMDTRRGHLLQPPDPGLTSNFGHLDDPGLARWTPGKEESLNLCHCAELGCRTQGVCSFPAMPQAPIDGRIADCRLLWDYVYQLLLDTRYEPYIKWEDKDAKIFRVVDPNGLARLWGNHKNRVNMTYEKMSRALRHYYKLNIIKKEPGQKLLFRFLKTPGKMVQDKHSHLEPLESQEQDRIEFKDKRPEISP
The following applies: protein: recombinant; tags: N-terminal GST; dsDNA, one strand shown. The method in brief: as §1

In another test the target is T11, ELF5 (Homo sapiens, UniProt Q9UKW6-2 1-255).
T11 sequence: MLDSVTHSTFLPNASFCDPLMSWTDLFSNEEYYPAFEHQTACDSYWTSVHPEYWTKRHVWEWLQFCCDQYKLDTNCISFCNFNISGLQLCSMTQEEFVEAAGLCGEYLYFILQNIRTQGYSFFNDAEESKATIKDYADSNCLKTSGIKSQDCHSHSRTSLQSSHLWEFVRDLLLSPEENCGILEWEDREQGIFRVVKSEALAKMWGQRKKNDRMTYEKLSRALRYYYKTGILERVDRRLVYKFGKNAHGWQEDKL
The following applies: protein: recombinant; tags: N-terminal GST; dsDNA, one strand shown. The method in brief: as §1

The target of a further test is T12, ETV3 (Homo sapiens, UniProt P41162-2 1-143).
T12 sequence: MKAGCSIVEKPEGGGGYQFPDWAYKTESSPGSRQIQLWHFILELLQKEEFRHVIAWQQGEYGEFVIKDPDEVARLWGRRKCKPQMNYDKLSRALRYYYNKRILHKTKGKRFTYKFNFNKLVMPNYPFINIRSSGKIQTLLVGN
The following applies: protein: recombinant; tags: N-terminal GST; dsDNA, one strand shown. The method in brief: as §1

Another test has as its target ETV6 (Homo sapiens, UniProt P41212 1-452). Conditions: protein: recombinant; tags: N-terminal GST; dsDNA, one strand shown. The method in brief: as §1

In publication PMC7862700, “An all-to-all approach to the identification of sequence-specific readers for epigenetic DNA modifications on cytosine” one finds binding signal data, which are given here for one sequence.

Sequence of ETV1 (P50549 whole entry): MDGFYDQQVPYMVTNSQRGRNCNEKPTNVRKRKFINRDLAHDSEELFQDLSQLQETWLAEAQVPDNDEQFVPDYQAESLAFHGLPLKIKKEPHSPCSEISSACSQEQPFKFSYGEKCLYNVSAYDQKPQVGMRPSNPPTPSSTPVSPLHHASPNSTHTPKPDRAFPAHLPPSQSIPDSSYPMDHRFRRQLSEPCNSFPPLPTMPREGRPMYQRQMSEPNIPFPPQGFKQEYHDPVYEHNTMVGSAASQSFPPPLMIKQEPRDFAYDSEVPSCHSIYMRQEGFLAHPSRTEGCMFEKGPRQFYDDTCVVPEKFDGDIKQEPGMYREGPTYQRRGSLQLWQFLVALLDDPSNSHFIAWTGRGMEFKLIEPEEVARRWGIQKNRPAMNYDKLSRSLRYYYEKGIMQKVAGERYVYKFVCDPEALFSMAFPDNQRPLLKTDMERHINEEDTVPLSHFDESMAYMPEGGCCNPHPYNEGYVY
Sequence of CRX (O43186 whole entry): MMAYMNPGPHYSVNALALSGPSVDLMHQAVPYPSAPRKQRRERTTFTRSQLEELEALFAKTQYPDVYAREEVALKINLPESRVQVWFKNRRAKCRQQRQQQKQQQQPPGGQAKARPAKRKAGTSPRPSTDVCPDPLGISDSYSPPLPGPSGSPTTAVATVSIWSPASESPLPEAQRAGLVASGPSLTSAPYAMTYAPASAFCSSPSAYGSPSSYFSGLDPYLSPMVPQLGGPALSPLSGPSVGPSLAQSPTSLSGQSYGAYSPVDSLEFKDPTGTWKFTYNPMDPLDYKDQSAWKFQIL
Sequence of ETV5 (P41161 whole entry): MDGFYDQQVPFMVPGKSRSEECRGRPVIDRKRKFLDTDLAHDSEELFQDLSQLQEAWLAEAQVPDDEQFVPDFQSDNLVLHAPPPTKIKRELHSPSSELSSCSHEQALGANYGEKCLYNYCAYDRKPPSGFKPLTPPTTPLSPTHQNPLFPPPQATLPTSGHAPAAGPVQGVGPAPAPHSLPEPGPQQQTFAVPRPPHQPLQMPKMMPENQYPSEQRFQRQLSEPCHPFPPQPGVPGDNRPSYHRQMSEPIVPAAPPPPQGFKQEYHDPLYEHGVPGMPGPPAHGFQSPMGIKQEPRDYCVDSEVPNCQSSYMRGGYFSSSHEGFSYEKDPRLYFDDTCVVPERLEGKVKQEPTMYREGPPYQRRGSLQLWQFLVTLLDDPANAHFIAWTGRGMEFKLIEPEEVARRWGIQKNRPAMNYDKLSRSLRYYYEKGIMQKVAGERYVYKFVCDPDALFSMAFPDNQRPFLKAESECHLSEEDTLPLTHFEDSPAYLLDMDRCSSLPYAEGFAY
Sequence of ELF4 (Q99607 whole entry): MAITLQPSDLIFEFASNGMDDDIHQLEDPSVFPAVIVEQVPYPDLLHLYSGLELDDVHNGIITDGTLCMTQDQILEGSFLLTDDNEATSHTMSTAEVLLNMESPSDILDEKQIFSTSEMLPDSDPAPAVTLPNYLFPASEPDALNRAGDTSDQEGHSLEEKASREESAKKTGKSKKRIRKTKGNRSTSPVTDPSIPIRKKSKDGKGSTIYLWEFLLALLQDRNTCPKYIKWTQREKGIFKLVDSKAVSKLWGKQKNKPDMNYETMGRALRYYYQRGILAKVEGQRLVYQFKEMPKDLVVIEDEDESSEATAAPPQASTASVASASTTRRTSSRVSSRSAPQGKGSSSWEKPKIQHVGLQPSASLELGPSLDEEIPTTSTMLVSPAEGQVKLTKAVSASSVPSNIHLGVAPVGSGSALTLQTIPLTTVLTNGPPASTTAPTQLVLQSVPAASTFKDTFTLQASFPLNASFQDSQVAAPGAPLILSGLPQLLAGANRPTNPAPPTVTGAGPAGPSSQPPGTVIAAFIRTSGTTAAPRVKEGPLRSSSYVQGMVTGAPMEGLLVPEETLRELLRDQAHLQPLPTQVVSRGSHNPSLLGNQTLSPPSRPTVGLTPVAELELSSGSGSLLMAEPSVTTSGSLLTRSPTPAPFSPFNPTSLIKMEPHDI
Sequence of HSF1 (Q00613 whole entry): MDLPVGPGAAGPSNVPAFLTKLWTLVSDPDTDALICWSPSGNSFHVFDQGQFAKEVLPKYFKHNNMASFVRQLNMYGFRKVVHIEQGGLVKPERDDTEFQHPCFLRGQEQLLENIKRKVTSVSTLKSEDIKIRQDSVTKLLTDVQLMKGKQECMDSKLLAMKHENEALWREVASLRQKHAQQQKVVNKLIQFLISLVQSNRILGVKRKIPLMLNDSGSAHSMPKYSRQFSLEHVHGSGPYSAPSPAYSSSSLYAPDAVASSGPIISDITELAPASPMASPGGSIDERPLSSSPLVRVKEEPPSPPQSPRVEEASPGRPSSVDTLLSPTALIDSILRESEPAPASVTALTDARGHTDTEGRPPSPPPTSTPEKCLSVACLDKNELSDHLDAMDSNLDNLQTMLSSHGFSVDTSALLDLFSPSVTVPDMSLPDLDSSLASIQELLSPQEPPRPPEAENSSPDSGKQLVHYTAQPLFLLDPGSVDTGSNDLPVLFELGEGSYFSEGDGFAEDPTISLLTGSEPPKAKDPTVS
Sequence of ETV6 (P41212 whole entry): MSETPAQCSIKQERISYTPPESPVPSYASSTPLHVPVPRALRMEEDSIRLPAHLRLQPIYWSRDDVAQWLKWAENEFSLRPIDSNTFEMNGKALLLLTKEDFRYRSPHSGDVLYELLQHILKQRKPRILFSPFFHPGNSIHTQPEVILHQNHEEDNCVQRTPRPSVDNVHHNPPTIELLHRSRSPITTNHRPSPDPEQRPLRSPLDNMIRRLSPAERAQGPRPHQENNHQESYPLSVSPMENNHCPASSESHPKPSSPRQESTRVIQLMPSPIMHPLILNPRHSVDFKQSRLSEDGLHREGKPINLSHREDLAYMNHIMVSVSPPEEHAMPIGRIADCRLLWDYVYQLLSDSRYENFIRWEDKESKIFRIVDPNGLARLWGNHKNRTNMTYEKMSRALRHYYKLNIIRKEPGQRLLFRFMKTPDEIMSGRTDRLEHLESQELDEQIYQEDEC

With TTCCCA, the binding signal with FEV was 1.16 fold enrichment (6-mer frequency, TF over GST control); in the test with ETV5, 1.29 fold enrichment (6-mer frequency, TF over GST control); in the test with HSF1, 1.08 fold enrichment (6-mer frequency, TF over GST control); with SPIC, 1.23 fold enrichment (6-mer frequency, TF over GST control); with ELF4, 1.26 fold enrichment (6-mer frequency, TF over GST control); in the test with ELK4 it was 1.08 fold enrichment (6-mer frequency, TF over GST control). Also, the binding signal was 1.13 fold enrichment (6-mer frequency, TF over GST control) with ETV2; 1.27 fold enrichment (6-mer frequency, TF over GST control) in the test with ELF3; 1.16 fold enrichment (6-mer frequency, TF over GST control) with CRX; 1.2 fold enrichment (6-mer frequency, TF over GST control) in the test with ETV1; 1.24 fold enrichment (6-mer frequency, TF over GST control) with ERF; 1.25 fold enrichment (6-mer frequency, TF over GST control) in the test with ETV3L. For the same sequence, the binding signal is 1.15 fold enrichment (6-mer frequency, TF over GST control) in the test with ETS2; 1.25 fold enrichment (6-mer frequency, TF over GST control) in the test with SPDEF; 1.27 fold enrichment (6-mer frequency, TF over GST control) in the test with ETV7; 1.42 fold enrichment (6-mer frequency, TF over GST control) in the test with ELF5; 1.25 fold enrichment (6-mer frequency, TF over GST control) in the test with ETV3; 1.33 fold enrichment (6-mer frequency, TF over GST control) in the test with ETV6.
